Screen size: about 220,000 compounds; about 150 (0.068%) were called active.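 How the source made its calls: active means activation, meaning protection from cell death, of at least 50% relative to plate controls; inactive means activation below 50%.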 The full list was thinned out, with actives kept by preference.
Experiment: inhibitors of TNF-alpha triggered necroptosis, primary screen, cell-based, Jurkat FADD-/-, single concentration (AID 463075);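 further: necroptosis triggered by 40 ng/mL TNF-alpha added together with compound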
Settings: Jurkat FADD-/- TNF necroptosis rescue, ATP luminescence, 24 h; at 10 µM; stronger effect = higher value; 0 = TNF only, 100 = no-TNF cells

Row | Compound | activation (protection from cell death)
1 | CCOC(=O)c1cc(Sc2ccccc2N)cc(C(=O)OCC)n1 | 0.0548% (inactive)
2 | Cc1cccc(N2CCN(C(=O)/C=C/c3ccco3)CC2)c1C | -4.02% (inactive)
3 | CCOc1cc(CNCCN(C)C)c(Cl)cc1OCC(=O)NCCc1ccccc1 | -1.03% (inactive)
4 | CCOC(=O)C(=O)C1C(=O)Nc2ccccc21 (configuration not stated) | -0.27% (inactive)
5 | O=C1OCC2=C1C(c1ccccc1)CC(=O)N2c1cccc(F)c1 (configuration not stated) | -0.757% (inactive)
6 | O=C(CSc1nnc(-c2ccncc2)o1)NCc1ccc(Cl)cc1 | 3.12% (inactive)
7 | CN1C(C)(C)CC(NC(=O)CCC(=O)NC2CC(C)(C)N(C)C(C)(C)C2)CC1(C)C | 0.679% (inactive)
8 | CC1COc2ccccc2N1S(=O)(=O)c1ccccc1 (configuration not stated) | -0.217% (inactive)
9 | Cc1cc(=O)oc2cc(OCC3CC(c4ccccc4Cl)=NO3)ccc12 (configuration not stated) | -15.7% (inactive)
10 | O=C(NCCCCCCCCCNC(=O)C(F)(F)F)C(F)(F)F | -0.812% (inactive)
11 | C=CCCN(Cc1ccccc1)S(=O)(=O)c1ccccc1Br | -2.9% (inactive)
12 | CCOC(=O)C1=C(c2ccccc2)NC(=S)NC1c1ccc(Cl)cc1 (configuration not stated) | -2.28% (inactive)
13 | COc1ccc(OC)c(-c2c(=O)n(OCc3ccccc3Br)c3ccccc3[n+]2[O-])c1 | 0.8% (inactive)
14 | O=C(Nc1ccc(F)cc1)c1cc2c(s1)CCCC2 | -1.43% (inactive)
15 | Cc1ccc2nc(SC(C)C(=O)NCc3ccco3)[nH]c2c1 (configuration not stated) | -0.614% (inactive)
16 | CCOC(=O)c1c(N)sc2c1CCCC2=O | -2.66% (inactive)
17 | CCCCN(C)CCNC(=O)CSCc1ccc(C)cc1 | 1.41% (inactive)
18 | Cc1cc([N+](=O)[O-])nn1Cc1ccc(F)cc1 | 76.6% (active)
19 | COCCCNC(=O)C1CCC(CNS(=O)(=O)c2ccc(OC)cc2)CC1 (configuration not stated) | 1.04% (inactive)
20 | CC(C)(C)c1ccc(/C=C2\SC(=O)N=C2N)cc1 | 2.08% (inactive)
21 | Cn1c(S(=O)(=O)O)nc2ccccc21 | 1.18% (inactive)

Row | Compound | activation (protection from cell death)
22 | COc1ccc(NC(=O)C2=C(C)NC(=O)NC2c2ccccc2[N+](=O)[O-])cc1 (configuration not stated) | 0.73% (inactive)
23 | COc1ccc(C(=O)NC2CCN(C(=S)Nc3ccccc3)CC2)cc1 | 0.717% (inactive)
24 | O=C(O)c1n[nH]nc1-c1ccccc1 | -0.36% (inactive)
25 | CN(C)CCNC(=O)/C(=C/c1cccc([N+](=O)[O-])c1)NC(=O)c1ccccc1 | 2.51% (inactive)
26 | COC(=O)c1ccc(CN(c2ccccc2OC)S(=O)(=O)c2cccs2)o1 | 0.0719% (inactive)
27 | Cc1ccc(S(=O)(=O)N2CCN(CC(=O)N/N=C/c3cc([N+](=O)[O-])ccc3Cl)CC2)cc1 | 4.63% (inactive)
28 | C=C(Cl)COC(=O)C1C2C=CC(C2)C1C(=O)O (configuration not stated) | -1.48% (inactive)
29 | Cc1ccc(S(=O)(=O)NCCc2nnc3ccc(SCc4cccnc4)nn23)cc1 | -0.101% (inactive)
30 | Cc1ccc(CC2S/C(=C(/C#N)C(=O)N3CCOCC3)N(c3ccccc3)C2=O)cc1 (configuration not stated) | -0.961% (inactive)
31 | Cc1ccc(S(=O)(=O)/N=C(/NC(=S)Nc2c(C)n(C)n(-c3ccccc3)c2=O)c2ccccc2)cc1 | 0.616% (inactive)
32 | CCc1cc(CNC(=O)CC2C(=O)NCCN2Cc2ccccc2C(F)(F)F)on1 (configuration not stated) | 1.76% (inactive)
33 | Cc1nnc(NCCO)c2ccccc12 | 2% (inactive)
34 | CCCCCCC12CCC(C(=O)O)(CC1)CC2 | -1.53% (inactive)
35 | CC(C)c1nc(CNC(=O)CC2C(=O)NCCN2Cc2ccoc2)cs1 (configuration not stated) | -0.307% (inactive)
36 | CCN=c1sc(C(=O)Nc2ccccc2)c(C)n1CC | 1.57% (inactive)
37 | CCCN(CC(=O)Nc1ccc(C(N)=O)cc1)CC(=O)Nc1ccccc1C | 8.38% (inactive)
38 | CNC(=O)c1c(NC(NC(=O)c2ccco2)C(=O)c2ccc(Cl)cc2)sc2c1CCCC2 (configuration not stated) | 0.421% (inactive)
39 | CN(C)Cc1ccc(F)cc1Sc1cc(Cl)ccc1Cl | 0.603% (inactive)
40 | O=C(Cc1c(F)cccc1Cl)Nc1ncc([N+](=O)[O-])s1 | 59.9% (active)
41 | C/C(CC(C)C)=N\Oc1nc(C)cc(C)n1 | 1.02% (inactive)
42 | C[C@@H]1C[C@@H]2O[C@H]2/C=C\C=C\C(=O)Cc2c(Cl)c(O)cc(O)c2C(=O)O1 | 36.6% (inactive)

Row | Compound | activation (protection from cell death)
43 | COc1ccc(S(=O)(=O)N2CCN(C(=O)c3cc(C)oc3C)CC2)cc1 | 2.28% (inactive)
44 | c1ccc(C2c3[nH]c4ccccc4c3CCN2Cc2cccn2-c2cccnc2)nc1 (configuration not stated) | -0.81% (inactive)
45 | CCN(Cc1ccncc1)C(=O)c1cccc(S(=O)(=O)N2CCOCC2)c1 | 0.919% (inactive)
46 | Nc1c(-c2cccc(Cl)c2)cnn1-c1cccc([N+](=O)[O-])c1 | -1.25% (inactive)
47 | O=C(Cc1ccccc1)N1N=C(c2ccncc2)CC1(O)C(F)(F)F (configuration not stated) | -1.22% (inactive)
48 | N#Cc1c(-c2ccc(Cl)cc2)c2c([nH]c1=S)CCCC2 | -2.48% (inactive)
49 | CCn1c2ccccc2c2cc(NC(=O)C/C(C)=N/NC(=O)c3ccccc3N)ccc21 | -9.27% (inactive)
50 | COc1ccc(S(=O)(=O)Nc2ccc(F)cc2)c(C)c1C | -1.23% (inactive)
51 | COc1ccc(N(CC(=O)NC2CCCCC2)S(=O)(=O)c2c(C)[nH]c(=O)[nH]c2=O)cc1 | -0.527% (inactive)
52 | Cc1nn(CC(=O)Nc2ccc3c(c2)OCO3)c(C)c1[N+](=O)[O-] | 0.0311% (inactive)
53 | CCN(C(=O)COc1cccnc1[N+](=O)[O-])C1CCS(=O)(=O)C1 (configuration not stated) | 0.598% (inactive)
54 | O=C(C1=C[C@H](c2coc3ccccc3c2=O)C[C@H](OCc2ccc(CO)cc2)O1)N1CCOCC1 | 0.365% (inactive)
55 | CCOC(=O)/C(=N\Nc1cc(Cl)ccc1Cl)N1CCN(C)CC1 | 7.63% (inactive)
56 | O=C(CCc1ccccc1)Nc1ncc([N+](=O)[O-])s1 | 9.81% (inactive)
57 | N#Cc1c(N2CCCCC2)nc(N)c2c(N)nc(SCC(=O)O)cc12 | -7.92% (inactive)
58 | CCOC(=O)c1c(CC(C)C)csc1/N=C/C1=C(O)CCCC1=O | 2.28% (inactive)
59 | COc1cc(OC)cc(/C(N)=N/O)c1 | 4.62% (inactive)
60 | O=C(NC(Cc1c[nH]c2ccccc12)C(=O)N/N=C/c1ccc(Br)cc1)c1cccs1 (configuration not stated) | -2.26% (inactive)
61 | NC(=O)c1ccc(NC(=O)COC(=O)C(Cc2ccccc2)NC(=O)c2ccccc2)cc1 (configuration not stated) | 0.97% (inactive)
62 | CN(C)c1ccc(-n2cccc2/C=N/n2cnnc2)cc1 | 1.75% (inactive)
